Consider one compound from ChEMBL document CHEMBL1961873, “Compounds: GSK PKIS; Assays: Nanosyn kinase panel” (2012).

Assay [1] addresses Sphingosine kinase 1 (Homo sapiens) (UniProt Q9NYA1). As to conditions: at 1 µM.
Assay [2] addresses T1, Sphingosine kinase 2 (Homo sapiens) (UniProt Q9NRA0).
T1 sequence (whole entry): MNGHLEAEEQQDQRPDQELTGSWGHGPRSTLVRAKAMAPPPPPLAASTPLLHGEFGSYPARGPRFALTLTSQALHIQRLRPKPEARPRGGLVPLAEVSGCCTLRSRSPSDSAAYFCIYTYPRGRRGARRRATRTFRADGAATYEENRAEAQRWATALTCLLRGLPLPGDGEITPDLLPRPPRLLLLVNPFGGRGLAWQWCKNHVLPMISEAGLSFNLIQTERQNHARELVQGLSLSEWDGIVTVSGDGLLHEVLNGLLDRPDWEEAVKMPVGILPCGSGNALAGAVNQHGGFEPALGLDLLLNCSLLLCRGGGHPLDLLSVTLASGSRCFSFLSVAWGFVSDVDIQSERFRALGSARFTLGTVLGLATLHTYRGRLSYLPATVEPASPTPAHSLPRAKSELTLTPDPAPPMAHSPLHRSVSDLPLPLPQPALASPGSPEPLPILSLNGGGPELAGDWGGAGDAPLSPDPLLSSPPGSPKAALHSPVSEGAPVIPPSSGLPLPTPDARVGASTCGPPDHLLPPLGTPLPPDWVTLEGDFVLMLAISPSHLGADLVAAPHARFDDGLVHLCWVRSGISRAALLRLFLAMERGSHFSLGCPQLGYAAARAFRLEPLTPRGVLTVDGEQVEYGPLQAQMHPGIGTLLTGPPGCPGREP
As to conditions: at 0.1 µM.

Assay [3] has as its target T1, Sphingosine kinase 2 (Homo sapiens). As to conditions: at 1 µM.
In assay [4] the target is Casein kinase II subunit alpha (Homo sapiens) (UniProt P68400). As to conditions: at 0.1 µM.
Sequence of Casein kinase II subunit alpha (Homo sapiens) (P68400 whole entry, looked up): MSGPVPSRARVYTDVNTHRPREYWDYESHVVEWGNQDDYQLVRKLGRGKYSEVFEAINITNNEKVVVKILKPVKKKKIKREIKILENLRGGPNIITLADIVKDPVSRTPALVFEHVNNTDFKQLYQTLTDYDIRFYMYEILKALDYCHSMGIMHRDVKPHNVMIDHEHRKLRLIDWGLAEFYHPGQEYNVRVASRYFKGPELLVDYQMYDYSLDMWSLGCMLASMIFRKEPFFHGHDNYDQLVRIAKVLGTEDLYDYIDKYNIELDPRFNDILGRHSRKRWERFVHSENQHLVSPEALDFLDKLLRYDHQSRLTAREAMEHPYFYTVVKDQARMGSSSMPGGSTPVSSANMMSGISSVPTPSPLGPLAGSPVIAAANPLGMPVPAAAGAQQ
Assay [5] shares this target. The settings on record: at 1 µM.
The target of assay [6] is T2, Inhibitor of nuclear factor kappa-B kinase subunit alpha (Homo sapiens) (UniProt O15111).
T2 sequence (whole entry): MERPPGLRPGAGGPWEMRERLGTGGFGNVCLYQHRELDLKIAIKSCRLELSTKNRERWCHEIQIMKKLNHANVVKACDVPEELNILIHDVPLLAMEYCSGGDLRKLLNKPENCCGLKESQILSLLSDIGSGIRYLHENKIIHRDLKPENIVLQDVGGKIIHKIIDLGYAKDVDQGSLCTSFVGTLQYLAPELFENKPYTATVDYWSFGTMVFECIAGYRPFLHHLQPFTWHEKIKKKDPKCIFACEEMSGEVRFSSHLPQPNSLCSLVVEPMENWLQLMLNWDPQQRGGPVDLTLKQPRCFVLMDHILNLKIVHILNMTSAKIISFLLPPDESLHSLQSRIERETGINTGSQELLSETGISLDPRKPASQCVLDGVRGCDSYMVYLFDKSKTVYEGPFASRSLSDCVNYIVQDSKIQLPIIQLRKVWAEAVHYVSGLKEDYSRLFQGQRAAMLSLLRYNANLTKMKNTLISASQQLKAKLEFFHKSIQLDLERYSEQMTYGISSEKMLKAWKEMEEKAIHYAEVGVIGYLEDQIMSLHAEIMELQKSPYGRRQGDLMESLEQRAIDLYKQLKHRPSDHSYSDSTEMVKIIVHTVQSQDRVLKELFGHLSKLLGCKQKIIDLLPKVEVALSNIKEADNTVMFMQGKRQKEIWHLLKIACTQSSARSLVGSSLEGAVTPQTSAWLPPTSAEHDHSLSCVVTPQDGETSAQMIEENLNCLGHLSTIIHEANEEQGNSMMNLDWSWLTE
As to conditions: at 0.1 µM.

In assay [7] the target is T2, Inhibitor of nuclear factor kappa-B kinase subunit alpha (Homo sapiens). As to conditions: at 1 µM.
In assay [8] the target is T3, Inhibitor of nuclear factor kappa-B kinase subunit beta (Homo sapiens) (UniProt O14920).
T3 sequence (whole entry): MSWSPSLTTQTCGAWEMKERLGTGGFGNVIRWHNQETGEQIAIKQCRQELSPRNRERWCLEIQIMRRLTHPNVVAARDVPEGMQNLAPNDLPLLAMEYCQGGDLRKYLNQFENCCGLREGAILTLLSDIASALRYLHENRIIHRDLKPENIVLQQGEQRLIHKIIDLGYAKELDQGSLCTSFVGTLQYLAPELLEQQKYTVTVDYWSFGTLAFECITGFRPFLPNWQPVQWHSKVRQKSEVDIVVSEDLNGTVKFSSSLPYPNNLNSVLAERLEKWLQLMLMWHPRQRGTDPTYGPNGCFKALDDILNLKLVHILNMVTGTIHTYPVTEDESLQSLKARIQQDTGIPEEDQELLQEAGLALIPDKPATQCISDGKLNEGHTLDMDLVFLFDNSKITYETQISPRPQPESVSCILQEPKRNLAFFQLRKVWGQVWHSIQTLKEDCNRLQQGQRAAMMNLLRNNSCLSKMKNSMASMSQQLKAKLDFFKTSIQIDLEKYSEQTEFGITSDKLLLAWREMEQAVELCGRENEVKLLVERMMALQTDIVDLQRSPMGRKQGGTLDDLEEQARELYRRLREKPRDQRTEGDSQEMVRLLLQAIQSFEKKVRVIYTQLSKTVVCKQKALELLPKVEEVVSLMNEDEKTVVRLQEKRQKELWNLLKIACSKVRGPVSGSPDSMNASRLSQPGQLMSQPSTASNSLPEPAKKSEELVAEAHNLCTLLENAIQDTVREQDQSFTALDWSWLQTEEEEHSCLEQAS
The settings on record: at 0.1 µM.

For assay [9], the target named is T3, Inhibitor of nuclear factor kappa-B kinase subunit beta (Homo sapiens). As to conditions: at 1 µM.
Assay [10] deals with T4, Inhibitor of nuclear factor kappa-B kinase subunit epsilon (Homo sapiens) (UniProt Q14164).
T4 sequence (whole entry): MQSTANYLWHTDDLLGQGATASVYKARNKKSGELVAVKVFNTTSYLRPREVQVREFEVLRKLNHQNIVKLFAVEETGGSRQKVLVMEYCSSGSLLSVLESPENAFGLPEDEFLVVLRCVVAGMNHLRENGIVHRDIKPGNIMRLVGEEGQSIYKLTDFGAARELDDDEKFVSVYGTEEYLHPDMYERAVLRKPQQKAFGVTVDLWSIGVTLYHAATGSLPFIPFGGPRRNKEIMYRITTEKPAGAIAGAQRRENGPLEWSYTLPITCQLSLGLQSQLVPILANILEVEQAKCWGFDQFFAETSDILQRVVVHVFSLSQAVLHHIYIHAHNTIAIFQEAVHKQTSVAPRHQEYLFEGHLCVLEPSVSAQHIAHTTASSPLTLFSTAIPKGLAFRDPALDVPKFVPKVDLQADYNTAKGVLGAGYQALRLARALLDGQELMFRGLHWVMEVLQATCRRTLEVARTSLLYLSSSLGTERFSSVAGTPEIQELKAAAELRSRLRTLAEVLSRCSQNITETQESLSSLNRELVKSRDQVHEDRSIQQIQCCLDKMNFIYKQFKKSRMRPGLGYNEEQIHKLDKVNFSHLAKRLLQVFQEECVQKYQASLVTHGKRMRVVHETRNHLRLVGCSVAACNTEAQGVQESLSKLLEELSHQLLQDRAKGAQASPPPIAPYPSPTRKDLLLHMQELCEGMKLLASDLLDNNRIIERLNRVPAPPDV
As to conditions: at 0.1 µM.

Assay [11] addresses T4, Inhibitor of nuclear factor kappa-B kinase subunit epsilon (Homo sapiens). As to conditions: at 1 µM.
For assay [12], the target named is T5, Serine/threonine-protein kinase Nek1 (Homo sapiens) (UniProt Q96PY6).
T5 sequence (whole entry): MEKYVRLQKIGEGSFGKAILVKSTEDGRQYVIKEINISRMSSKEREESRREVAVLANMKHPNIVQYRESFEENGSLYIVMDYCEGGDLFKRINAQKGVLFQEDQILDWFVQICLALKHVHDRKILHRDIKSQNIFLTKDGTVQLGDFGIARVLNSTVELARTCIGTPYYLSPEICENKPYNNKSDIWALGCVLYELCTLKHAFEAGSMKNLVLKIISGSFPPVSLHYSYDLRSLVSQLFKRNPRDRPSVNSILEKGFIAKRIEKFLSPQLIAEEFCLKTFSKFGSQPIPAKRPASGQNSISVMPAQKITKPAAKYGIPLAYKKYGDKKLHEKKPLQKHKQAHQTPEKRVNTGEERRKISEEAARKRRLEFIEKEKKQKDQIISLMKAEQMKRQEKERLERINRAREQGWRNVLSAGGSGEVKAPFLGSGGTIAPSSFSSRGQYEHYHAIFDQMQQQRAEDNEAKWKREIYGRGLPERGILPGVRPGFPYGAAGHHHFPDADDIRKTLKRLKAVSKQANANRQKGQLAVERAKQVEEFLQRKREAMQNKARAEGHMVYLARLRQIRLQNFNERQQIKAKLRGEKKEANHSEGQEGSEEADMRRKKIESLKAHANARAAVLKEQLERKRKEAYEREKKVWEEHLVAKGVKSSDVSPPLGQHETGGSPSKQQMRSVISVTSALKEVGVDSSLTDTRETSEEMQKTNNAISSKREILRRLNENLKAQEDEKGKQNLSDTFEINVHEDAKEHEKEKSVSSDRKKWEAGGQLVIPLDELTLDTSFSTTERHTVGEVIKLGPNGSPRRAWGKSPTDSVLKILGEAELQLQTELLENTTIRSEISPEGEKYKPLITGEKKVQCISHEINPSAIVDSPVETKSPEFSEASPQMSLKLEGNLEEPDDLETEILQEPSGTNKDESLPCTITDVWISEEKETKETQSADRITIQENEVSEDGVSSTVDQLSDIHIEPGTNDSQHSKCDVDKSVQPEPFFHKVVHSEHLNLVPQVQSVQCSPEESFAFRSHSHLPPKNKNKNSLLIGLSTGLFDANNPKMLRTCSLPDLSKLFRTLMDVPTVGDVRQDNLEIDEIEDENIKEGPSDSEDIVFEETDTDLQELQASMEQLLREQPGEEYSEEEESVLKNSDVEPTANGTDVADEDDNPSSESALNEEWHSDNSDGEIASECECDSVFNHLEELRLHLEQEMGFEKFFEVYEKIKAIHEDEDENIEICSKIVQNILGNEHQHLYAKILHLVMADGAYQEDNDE
As to conditions: at 0.1 µM.

Assay [13] concerns the target T5, Serine/threonine-protein kinase Nek1 (Homo sapiens). The settings on record: at 1 µM.
For assay [14], the target named is T6, Serine/threonine-protein kinase Nek2 (Homo sapiens) (UniProt P51955).
T6 sequence (whole entry): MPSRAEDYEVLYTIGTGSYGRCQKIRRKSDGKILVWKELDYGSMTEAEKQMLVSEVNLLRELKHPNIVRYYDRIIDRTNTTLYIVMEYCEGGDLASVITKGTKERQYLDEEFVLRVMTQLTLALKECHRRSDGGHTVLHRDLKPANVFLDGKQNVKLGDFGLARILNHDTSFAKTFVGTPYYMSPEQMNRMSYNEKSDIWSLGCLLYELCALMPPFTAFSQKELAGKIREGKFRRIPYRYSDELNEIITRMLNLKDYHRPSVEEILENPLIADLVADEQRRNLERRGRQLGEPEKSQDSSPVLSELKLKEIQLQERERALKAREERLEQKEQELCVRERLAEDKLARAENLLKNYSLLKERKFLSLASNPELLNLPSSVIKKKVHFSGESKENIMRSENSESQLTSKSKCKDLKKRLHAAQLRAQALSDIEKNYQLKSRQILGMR
The settings on record: at 0.1 µM.

Assay [15] concerns the target T6, Serine/threonine-protein kinase Nek2 (Homo sapiens). The settings on record: at 1 µM.
Assay [16] deals with Serine/threonine-protein kinase Nek6 (Homo sapiens) (UniProt Q9HC98). The settings on record: at 0.1 µM.
Sequence of Serine/threonine-protein kinase Nek6 (Homo sapiens) (Q9HC98 whole entry): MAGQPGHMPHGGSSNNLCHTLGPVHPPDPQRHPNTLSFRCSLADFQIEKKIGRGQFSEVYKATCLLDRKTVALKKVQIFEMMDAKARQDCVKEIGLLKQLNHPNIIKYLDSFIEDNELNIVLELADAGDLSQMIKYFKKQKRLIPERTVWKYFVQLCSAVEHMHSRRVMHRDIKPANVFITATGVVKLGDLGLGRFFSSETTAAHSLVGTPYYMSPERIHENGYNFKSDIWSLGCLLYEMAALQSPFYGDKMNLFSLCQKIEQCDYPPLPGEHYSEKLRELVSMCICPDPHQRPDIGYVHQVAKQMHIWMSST
Assay [17] shares this target. The settings on record: at 1 µM.
For assay [18], the target named is Serine/threonine-protein kinase Nek7 (Homo sapiens) (UniProt Q8TDX7). The settings on record: at 0.1 µM.
Sequence of Serine/threonine-protein kinase Nek7 (Homo sapiens) (Q8TDX7 whole entry, looked up): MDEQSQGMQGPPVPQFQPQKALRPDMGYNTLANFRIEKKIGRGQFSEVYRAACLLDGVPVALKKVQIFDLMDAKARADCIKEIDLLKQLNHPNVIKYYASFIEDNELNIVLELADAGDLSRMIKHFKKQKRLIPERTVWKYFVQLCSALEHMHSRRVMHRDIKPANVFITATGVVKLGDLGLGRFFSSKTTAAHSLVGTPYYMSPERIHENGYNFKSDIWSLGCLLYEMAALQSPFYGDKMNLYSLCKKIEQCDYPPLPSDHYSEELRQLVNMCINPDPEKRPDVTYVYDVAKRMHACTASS
Assay [19] has the same target. The settings on record: at 1 µM.
Assay [20] concerns the target T7, Serine/threonine-protein kinase Nek9 (Homo sapiens) (UniProt Q8TD19).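 Also: reported value is the mean percent inhibition of NEK9.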
T7 sequence (whole entry): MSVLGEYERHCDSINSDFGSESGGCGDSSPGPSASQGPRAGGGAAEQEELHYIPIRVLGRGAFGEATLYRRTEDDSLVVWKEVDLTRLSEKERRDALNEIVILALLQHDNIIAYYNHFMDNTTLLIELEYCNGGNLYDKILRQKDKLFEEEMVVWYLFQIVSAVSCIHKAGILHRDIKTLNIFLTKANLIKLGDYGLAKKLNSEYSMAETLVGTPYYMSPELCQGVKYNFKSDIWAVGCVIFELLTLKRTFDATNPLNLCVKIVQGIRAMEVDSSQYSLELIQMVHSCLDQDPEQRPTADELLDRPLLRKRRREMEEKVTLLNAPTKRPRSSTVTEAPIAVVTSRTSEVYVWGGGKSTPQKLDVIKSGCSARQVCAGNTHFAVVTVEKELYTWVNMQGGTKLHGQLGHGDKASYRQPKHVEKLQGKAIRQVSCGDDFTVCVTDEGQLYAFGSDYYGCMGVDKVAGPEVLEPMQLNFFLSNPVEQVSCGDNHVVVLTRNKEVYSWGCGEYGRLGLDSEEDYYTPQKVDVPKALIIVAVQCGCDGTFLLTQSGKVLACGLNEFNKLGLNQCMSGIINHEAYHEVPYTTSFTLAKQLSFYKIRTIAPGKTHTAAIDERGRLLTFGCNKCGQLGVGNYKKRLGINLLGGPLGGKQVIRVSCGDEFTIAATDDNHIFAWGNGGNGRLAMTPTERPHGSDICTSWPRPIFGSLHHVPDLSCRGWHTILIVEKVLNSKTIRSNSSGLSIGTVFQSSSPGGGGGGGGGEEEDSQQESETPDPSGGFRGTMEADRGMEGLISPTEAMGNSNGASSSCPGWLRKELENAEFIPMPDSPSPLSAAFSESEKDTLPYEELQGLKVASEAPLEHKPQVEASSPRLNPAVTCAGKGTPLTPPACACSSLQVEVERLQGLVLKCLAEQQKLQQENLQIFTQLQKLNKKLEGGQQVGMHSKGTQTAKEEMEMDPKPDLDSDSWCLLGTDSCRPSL
As to conditions: at 0.1 µM.

Sequence of Sphingosine kinase 1 (Homo sapiens) (Q9NYA1 whole entry): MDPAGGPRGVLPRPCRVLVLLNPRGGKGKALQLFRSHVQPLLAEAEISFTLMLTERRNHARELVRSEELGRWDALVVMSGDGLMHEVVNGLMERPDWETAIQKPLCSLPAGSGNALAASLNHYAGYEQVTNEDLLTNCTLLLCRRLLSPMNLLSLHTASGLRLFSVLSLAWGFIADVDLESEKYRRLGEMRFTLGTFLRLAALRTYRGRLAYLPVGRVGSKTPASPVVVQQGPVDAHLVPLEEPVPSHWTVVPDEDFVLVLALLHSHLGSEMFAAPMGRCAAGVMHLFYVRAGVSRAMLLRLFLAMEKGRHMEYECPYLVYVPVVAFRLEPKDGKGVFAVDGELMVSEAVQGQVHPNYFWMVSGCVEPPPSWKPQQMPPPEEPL

For the compound `FC(F)(F)CNc1nccc(-c2cnn3ncccc23)n1`, the inhibition in assay [1] was -0.16%; in assay [2], -1.21%; in assay [3] it was -4.21%; in assay [4], 9.47%; in [5] it was 3.8%; in assay [6], 1.92%. For the same compound, the inhibition in assay [7] was determined as 9.86%; in assay [8], 4.92%; in assay [9], 5.42%; in assay [10] it was 6.69%; in assay [11], 0.44%; in assay [12] it was 2.31%. The inhibition is 0.95% in [13]; 3.06% in assay [14]; 2.24% in [15]; 0.83% in assay [16]; 0.6% in [17]; -1.64% in [18]. In addition, the inhibition in assay [19] turned out to be 1.79%; in assay [20], 4.65%.
